Only some compounds are listed: those with a hit (about 4.7% of all), similar ones and a draw of the others.
HSP90 refold inh – HSP90 inhibitors, primary screen, cell lysate, luminescence; Heat shock protein HSP 90 (rabbit reticulocyte lysate; luciferase refolding); inhibition, % at 5.6 µM; actives 0.91% (n = 290,000); AID 1789, 2009; Rabbit reticulocyte lysate, luciferase refolding luminescence, 3 h;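 active means inhibition above the screen-wide mean plus 3 SD, computed separately per campaign, cut at about 16% in these data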;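 further: 0% = DMSO wells and 100% = 60 µM geldanamycin wells; inhibitors lower the luminescence because luciferase stays unfolded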
HSF1 inh – HSF1 inhibitors in luciferase reporter cells, primary screen, cell-based, NIH3T3, luminescence; actives 0.77% (n = 300,000); activity change, negative = inhibition, % at 7.5 µM (by protocol); NIH3T3-HGL HSE-luciferase, MG132-induced, luminescence 8 h; hits give low values;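 active means more than half of replicate wells show activity change below -50%, luminescence cut by over half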;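 further: luciferase reports HSF-1 transcriptional activity via heat shock element; 0% = median of DMSO wells and -100% = zero luminescence signal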
TWEAK-Fn14 inh – inhibitors of TWEAK-Fn14 signaling, primary screen, luciferase reporter cells, uHTS; inhibition, % at 10 µM; TWEAK-stimulated Fn14 reporter cells, luciferase luminescence, 8 h; actives 2% (n = 360,000); in the data active means inhibition above about 50%
TROY signal inh – inhibitors of TROY-driven NF-kB signaling, primary screen, Q293 LMP1-TROYcd cells, NF-kB luciferase, uHTS; Q293 LMP1-TROYcd NF-kB luciferase reporter, 4 h; inhibition, % at 10 µM; actives 0.98% (n = 360,000); AID 1347056, 2019;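 active means compounds whose plate-normalised and pattern-corrected inhibition of the luciferase reporter signal at the single screening dose is 50% or more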
EBV LMP1 NFkB – EBV LMP1-driven NF-kappaB luciferase reporter inhibitors, primary screen, cell-based, luminescence, single point; LMP1-induced NF-kappaB luciferase reporter cells; inhibition, % at 12.5 µM; actives 0.69% (n = 350,000); AID 504558, 2011; in the data active means inhibition above about 41%;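 further: 0% = neutral control wells and 100% = reference inhibitor control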
HSF-1 act – HSF-1 activators, primary screen, NIH3T3-HGL cells, MG132 stress, luminescence, single point. NIH3T3-HGL HSF-1 luciferase reporter, 8 h; 100% = twice DMSO control signal. AID 504408, 2011. activation, % at 9 µM. actives 1.7% (n = 300,000);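 active means mean replicate activation of at least 50% with a set share of replicates each reaching 50%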;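 further: 0% = median of the neutral control wells and 100% = twice that signal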
Active calls of the source: *; · = no result shown.

SMILES	HSP90 refold inh	HSF1 inh	TWEAK-Fn14 inh	TROY signal inh	EBV LMP1 NFkB	HSF-1 act
COCCCNC(=O)CCn1c(=O)c2ccccc2n(CC(=O)Nc2cc(Cl)ccc2C)c1=O	-1	45	-10	-7	8	83*
c1ccc(COc2ccccc2CNC2CCCC2)cc1	-1	24	-3	9	0	58*
Cc1ccc(C(=O)NC(C#N)=C(Cl)Cl)cc1	1	93	·	·	·	151*
O=C(NCCCCc1ccccc1)c1cccc(NC(=O)C2CCCCC2)c1	·	·	-30	6	5	·
COc1ccc(/C=C/C(=O)OCC(=O)N2c3ccccc3CC2C)c(OC)c1 (stereo not given)	·	·	13	-16	3	·
C/C(=C/CCC(C)[C@H]1CC[C@@]2(C)C3=C(CC[C@]12C)[C@@]1(C)CCC(=O)C(C)(C)[C@@H]1CC3)C(=O)O (stereo not given in full)	4	-1	10	53*	-6	-12
COCCCNC(=O)C[C@@H]1C[C@@]2(C(=O)OC)CCCCC=C2N(CCC2=CCCCC2)C1=O	·	·	-15	-2	·	·
COc1cc(C=CC(=O)c2ccccc2)cc(OC)c1OC	·	·	79*	-3	·	·
CC(C)(S)[C@@H](N)C(=O)O	-1	·	0	3	55*	·
CCN1C(=O)c2cccc3c(S(=O)(=O)Nc4ccccc4)ccc1c23	-1	32	18	-22	-36	59*
CC(C)(C)c1ccc(OCCOc2ccc(C(C)(C)C)cc2NC=O)c(NC=O)c1	-2	25	26	51*	9	37
Cc1ccc(NC(=O)c2cc3ccccc3oc2=O)cc1S(=O)(=O)N(C)C	38*	-89*	102*	90*	64*	-91
CCOC(=O)c1[nH]c2ccc(Cl)cc2c1-c1ccccc1	5	1	7	3	26	16
Nc1cc(N)cc(-c2nc3ccccc3o2)c1	·	1	82*	25	-4	0
CCCCn1c(N)c(N(CC(C)C)C(=O)c2cccc(S(=O)(=O)N3CCCCCC3)c2)c(=O)[nH]c1=O	1	-6	14	-24	-16	-3
Cc1cc(SCC(=O)Nc2ccccc2)n2ncc(-c3ccccc3)c2n1	-2	8	32	63*	4	20
CCC(=O)c1cn(CC(=O)Nc2ccc(F)cc2)c2ccccc12	·	·	-10	3	3	·
Cc1ccc(C(=O)Nc2cccc(C(=O)O)c2)cc1S(=O)(=O)N1CCOCC1	11	-4	-28	-3	14	-18
Cc1cccc(C)c1NC(=O)/C(C#N)=C/c1cccs1	0	8	7	-29	-1	-11
Cc1ccc([C@H]2C(C(=O)O)=CC[C@@H](c3ccc(Cl)c(Cl)c3)N2S(=O)(=O)c2ccc(C)cc2)cc1	·	·	10	57*	-2	·
COc1ccc(/C=N/NC(=S)Nc2ccccc2)cc1	3	25	-3	8	3	37
COC(=O)/C(=C/c1cccnc1)NC(=O)c1ccccc1	4	39	6	-6	-12	92*
COc1ccc(C2C3=C(CCCC3=O)Nc3nc(-c4cc(OC)c(OC)c(OC)c4)nn32)cc1OC (stereo not given)	-1	1	-28	3	4	7
O=C1C2C3CC4C5C3C1C5C1(SCCS1)C42 (stereo not given)	·	·	-10	3	·	·
CC(=O)Nc1ccc(N/C=C/C(=O)C(C)(C)C)cc1	-1	35	-19	-30	-6	63*
SMILES	HSP90 refold inh	HSF1 inh	TWEAK-Fn14 inh	TROY signal inh	EBV LMP1 NFkB	HSF-1 act
O=C(NC(=S)NNC(=O)c1ccco1)c1ccc(Br)cc1	-1	-19	-17	-59	0	-8
COc1ccc(NC(=O)CN(C)CC(=O)Nc2cccc(F)c2)cc1S(=O)(=O)N1CCCCC1	·	·	-2	-3	-1	·
O=C(Nc1cccnc1)c1cc(-c2ccccc2)on1	5	9	19	-13	3	9
COc1cc(C(=O)N2CCSCC2)ccc1OC1CCN(C(C)=O)CC1	-2	-55*	20	-26	-1	-66
CCCCn1cnc2c(sc3nc4c(cc32)CSC(C)(C)C4)c1=O	5	-7	31	38	-52	-11
COc1ccc(S(=O)(=O)N2CCCCCC2)cc1C(=O)N1CCN(C(C)=O)CC1	·	·	2	-5	0	·
Cc1cc(NC2=CC(=O)C(=O)c3ccccc32)no1	·	·	-4	-42	-10	·
CCC(=O)Oc1oc(-c2ccccc2)nc1C=Nc1ccc(C)cc1	-2	9	10	72*	2	11
Clc1ncnc2scc(-c3ccccc3)c12	-1	-1	11	8	-21	-14
O=C(Nc1ccccc1)OC[C@@H]1C=CS(=O)(=O)N1Cc1ccc(Br)cc1	·	·	10	-11	·	·
O=c1c2ccccc2cnn1-c1nc2ccccc2[nH]1	92*	-83*	97*	89*	85*	-85
O=CNc1ccc2c3c(cccc13)-c1ccccc1-2	·	·	-44	-74	-3	·
[O-][n+]1ccc(CC(O)(C(F)(F)F)C(F)(F)F)cc1	·	·	0	2	3	·
Oc1cc(NCc2cccnc2)ccc1-c1nc2ccccc2o1	-3	31	103*	-38	-29	59*
CC(C)C[C@@H](CN1CCC[C@@H]1CN1C(=S)NC[C@@H]1Cc1ccc(O)cc1)N1C[C@H](Cc2ccc(O)cc2)N(CCc2ccccc2)C1=S	·	·	10	11	·	·
CC(=O)Nc1cccc(NC(=O)COc2ccc3c(c2)OCO3)c1	1	26	0	-24	-1	56*
CC1=C(C(=O)N2CCCCCC2)CC(CC(=O)NC2CCCC2)C(=O)N1Cc1ccc(F)cc1 (stereo not given)	·	·	9	1	·	·
CC(=O)c1c(N2CCOCC2)[nH]c(-c2ccccc2)nc1=S	-6	0	15	67*	-2	13
CCCn1cnnc1CNC(=O)[C@H]1O[C@@H](n2ccc(=O)[nH]c2=O)[C@H](O)[C@@H]1O	·	·	15	-10	·	·
CCN(CC)CCN(C)C(c1cc2ccccc2o1)c1nnnn1C(C)(C)C (stereo not given)	·	·	-3	-6	·	·
